An excerpt weighted towards active compounds, which were near 6.1% of everything screened.
RORgamma inh – qHTS for inhibitors of ROR gamma transcriptional activity; Nuclear receptor ROR-gamma (Mus musculus), P51450; Drosophila S2 Gal4-RORgamma UAS-luciferase reporter, 20 h; Potency, µM (highest dose often 53.6 µM), for inactives: at the top dose activity change, negative = inhibition, most hits filed as inhibitors; hit rate 5.4% among 310,000; AID 2551, 2010; further: on the % scale 0 is the no-effect control and ±100 the full control effect; nearly all actives have a fitted effect of over 60% in size
Target sequence (P51450 whole entry, looked up, the tested form may be a part): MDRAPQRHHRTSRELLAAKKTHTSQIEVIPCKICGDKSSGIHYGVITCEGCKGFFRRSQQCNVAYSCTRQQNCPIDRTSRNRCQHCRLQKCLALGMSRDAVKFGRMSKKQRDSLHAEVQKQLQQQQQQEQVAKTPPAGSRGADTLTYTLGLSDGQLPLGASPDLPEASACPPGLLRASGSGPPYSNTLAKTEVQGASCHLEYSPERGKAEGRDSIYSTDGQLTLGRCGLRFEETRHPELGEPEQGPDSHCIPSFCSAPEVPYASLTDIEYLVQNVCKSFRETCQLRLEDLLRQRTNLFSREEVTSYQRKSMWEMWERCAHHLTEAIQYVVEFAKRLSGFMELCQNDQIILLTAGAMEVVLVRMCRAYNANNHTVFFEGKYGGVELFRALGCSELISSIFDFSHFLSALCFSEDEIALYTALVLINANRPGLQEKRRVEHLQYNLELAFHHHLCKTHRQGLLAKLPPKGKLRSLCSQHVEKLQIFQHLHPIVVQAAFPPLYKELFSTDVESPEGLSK
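A Gal4/UAS one-hybrid system in insect cells: metallothionein-promoter Gal4–ROR gamma fusion plus Photinus luciferase reporter. Copper sulfate 700 uM final, 20 hr ambient incubation, luminescent detection after 10 min with reagent.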
ATXN2 expr inh – Primary qHTS for Inhibitors of ATXN expression. HEK-293 ATXN2-luciferase reporter, luminescence, 24 h. Potency, µM (doses to about 57 µM), without a hit: at the highest dose activity change, negative = inhibition, actives largely listed as inhibitors. hit rate 0.72% among 360,000. AID 1745845, 2022; further: on the % scale 0 is the no-effect control and ±100 the full control effect; nearly all actives have a fitted effect of over 55% in size
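qHTS (up to 57 uM final) was run with 24 h compound exposure of reporter cells at 37 °C. Each well was multiplexed: SteadyGlo luminescence measured ATXN2-luciferase expression after a fluorogenic Gly-Phe-AFC viability readout (25 uM final).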
HepG2 viability – qHTS for Inhibitors of TGF-b: Cytotox Counterscreen | AID 588856, 2011 | Potency, µM (doses to about 46.1 µM), without a hit: at the highest dose activity change, negative = cytotoxicity, actives largely listed as cytotoxic | hit rate 0.76% among 410,000 | HepG2 CAGA-GFP viability, ATP luminescence, 18 h
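HepG2 CAGA-GFP cells (1000/well, DMEM with 1% FBS) received compound, then TGF-beta at 500 pg/mL final, and were incubated 18 hours at 37 degrees C. Viability was read by CellTiter-Glo luminescence. Media-only wells were set as complete cell-killing and DMSO as no toxicity.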
TGFb SMAD3 inh – qHTS for Inhibitors of TGF-b | HepG2 CAGA-GFP TGF-b/SMAD3 reporter, GFP fluorescence, 18 h; TGF-beta stimulated, 500 pg/mL final | Potency, µM (highest dose often 46.1 µM), without a hit: at the highest dose activity, negative = inhibition, actives largely listed as inhibitors | hit rate 1.2% among 410,000 | AID 588855, 2011; further: on the % scale 0 is the no-effect control and ±100 the full control effect; nearly all actives have a fitted effect of over 65% in size
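Inhibition of TGF-beta-driven CAGA-GFP reporter expression in HEPG2 cells is measured by cellular GFP fluorescence after 18 h stimulation with 500 pg/mL recombinant TGF-beta in 1% FBS medium at 37 degrees C.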
S2 tox – Viability Counterscreen for Primary qHTS for Inhibitors of ATXN expression | hit rate 0.49% among 400,000 | Potency, µM (series often up to 56.7 µM), most hits filed as cytotoxic | S2 cells (HEK-293 line with an ATXN2-luciferase reporter) viability, CellTiter-Fluor protease fluorescence, 24 h; further: nearly all actives have a fitted effect of over 40% in size
Gal4-VP16 FLuc – VP16 counterscreen qHTS for inhibitors of ROR gamma transcriptional activity. Drosophila S2 Gal4-VP16 UAS-luciferase, luminescence, 20 h. Potency, µM (top dose mostly 53.6 µM), inactives show top-dose activity, negative = inhibition, actives largely listed as inhibitors. hit rate 3.5% among 310,000. AID 2546, 2010;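 further: Gal4-VP16 expression switched on by copper sulfate through the metallothionein promoter; on the % scale 0 is the no-effect control and ±100 the full control effect; nearly all actives have a fitted effect of over 50% in size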
An asterisk follows results filed as active; i = inactive; ? = inconclusive; / = no result given; [ ] = remark or other dose. The call rests on the fitted dose curve; in most records, active means well fitted curve in the direction sought with a large enough effect; inconclusive means small, poorly fitted or top-dose-only effect, or another doubt; inactive means no such curve, though single readings can be large; an effect the other way counts as inactive or inconclusive. Potency means the concentration at half of the fitted maximal effect.

SMILES | RORgamma inh | ATXN2 expr inh | HepG2 viability | TGFb SMAD3 inh | S2 tox | Gal4-VP16 FLuc
CCOC(=O)c1cc(S(=O)(=O)NCc2cccc(Cl)c2)[nH]n1 | / | 7.7% | -4.3% | -0.6% | ? | /
Cn1nnnc1Sc1ncnc2scc(-c3cccc(Br)c3)c12 | / | 8.91µM* | -52.3% | ? | 14.1µM* | /
CC(C)CCNC(=S)Nc1ccc(Br)cc1 | 3.55µM* | 33.3% | -37.5% | ? | i | 10µM*
CN(O)/C=N/C(=S)Nc1ccc(Cl)cc1Cl | 17.8µM* | -5.1% | -34.7% | ? | i | 0.7%
O=C(COc1ccc(F)cc1)NNC(=O)c1cc2ccccc2oc1=O | 1.8% | -12.4% | -19.8% | 3.5% | i | -13.9%
O=[N+]([O-])c1ccc(O)c(/C=N/Nc2ncnc3c2cnn3-c2ccccc2)c1 | ? | 2.82µM* | -78.4% | ? | ? | ?
Cc1ccc(Nc2cc(C)nc(-n3nc(C)cc3C)n2)cc1 | / | / | -27.2% | ? | / | /
Oc1ccc(Br)cc1-c1cc(-c2ccco2)[nH]n1 | 12.6µM* | 7.0% | -32.2% | ? | i | 15.8µM*
O=C(Nc1nc2cc(Cl)ccc2s1)C1CCCN(S(=O)(=O)c2cccc3cccnc23)C1 (centres undefined) | -40.2% | 17.8µM* | 16.8% | ? | ? | -13.3%
COc1ccccc1CCNC(=O)Cc1c(C)c2ccc(O)cc2oc1=O | / | -0.8% | -7.5% | 8.1% | / | /
CCOC(=O)c1c(NC(=O)c2cc(=O)c3c(C)cc(C)cc3o2)sc(C)c1C | / | 0.5% | -49.5% | -13.5% | i | /
FC(F)(F)c1ccccc1-c1nccc(NCCN2CCOCC2)n1 | -2.4% | / | / | / | / | -12.3%
Cc1ccc(-n2c(COc3ccccc3)n[nH]c2=S)cc1 | 2.51µM* | 3.4%[11.3 µM] | 11.7% | 22.9% | i | ?
N#CC(C#N)=NNc1ccc(S(=O)(=O)N2CCCCC2)cc1 | ? | -12.7% | -44.2% | 7.94µM* | ? | 22.4µM*
C=CCOc1ccc(C2NC(=S)NC(c3ccccc3)=C2C(C)=O)cc1OC (centres undefined) | 14.1µM* | -7.1% | 2.2% | -0.2% | i | -3.7%
COc1ccc(/C=C/c2nc3ccccc3n2C)cc1 | 2µM* | ? | -12.6% | -4.2% | i | ?
COC(=O)Cc1ccc(NC(=S)NCCC(C)C)cc1 | 10µM* | -4.2%[11.3 µM] | 7.6% | -3.0% | i | ?
Cc1ccc(OC(=S)Nc2ccc(F)cc2)cc1 | -18.0% | 2.7% | -32.2% | 22.6% | i | 1.0%
O=c1cc(N2CCCCC2)c(-c2ccccc2)nn1Cc1ccc(Cl)cc1 | ? | -33.9% | -3.1% | -8.2% | i | -23.2%
NCCCC(N)CC(=O)NCC1NC(=O)C(CO)NC(=O)C(N)CNC(=O)C(C2CCN=C(N)N2)NC(=O)C(=CNC(N)=O)NC1=O (centres undefined) | / | 12.0%[0.709 µM] | / | / | i[0.575 µM] | /
O=c1cc(-c2ccccc2Cl)oc2c(NS(=O)(=O)c3cc(Cl)cc(Cl)c3O)ccc(O)c12 | ? | ? | 10µM* | 6.31µM* | 31.6µM* | 5.01µM*
COc1ccc(Nc2c3c(nc4ccc(NC(=O)/C=C/c5cc(OC)c(OC)c(OC)c5)cc24)CCCC3)cc1OC | / | / | 2.82µM* | 3.16µM* | / | /
Cc1ccccc1OCC(=O)Nc1sc2c(c1C(=O)OC(C)C)CCCC2 | / | 12.2% | -1.8% | -10.5% | i | /
Cc1ccc(/C=N/NC(=S)NC(C)C)o1 | 1.41µM* | 15.4% | 1.3% | -14.1% | i | 2.82µM*
CCCCCCCCCCCCCC(=O)Nc1ccc(/C=C/c2ccnc3ccccc23)cc1 | / | / | -8.3% | 4.2% | / | /
SMILES | RORgamma inh | ATXN2 expr inh | HepG2 viability | TGFb SMAD3 inh | S2 tox | Gal4-VP16 FLuc
CCCSC(=S)c1c(C)[nH]n(-c2ccccc2)c1=O | 0.316µM* | 25.1µM* | -57.0% | 0.0% | / | 0.794µM*
Cc1c(Cl)cccc1NC(=S)NCC(c1cccnc1)N(C)C (centres undefined) | -35.2% | -16.8% | 0.9% | 13.4% | i | 2.8%
COc1ccc(CN2CCCC(c3nc(C)ncc3-c3ccc(F)cc3)C2)c(OC)c1OC (centres undefined) | / | / | / | / | i | /
O=S(=O)(Nc1ccc(-n2cccc2)cc1)c1ccc(Cl)c(Cl)c1 | -25.5% | / | -102.5% | 11.2µM* | i | -27.6%
Cc1ccc(F)c(N=Cc2c(O)c3ccccc3oc2=O)c1 | -18.0% | / | 23.8% | -3.9% | i | 7.3%
CC(C)(C)n1ncc2c(=O)n(Cc3ccccc3CS(=O)(=O)c3ccccc3)cnc21 | / | / | -27.3% | -9.4% | / | /
O=C(CCl)N(c1ccc(Cl)cc1)c1c[nH]c2ccccc12 | 4.47µM* | ? | 17.8µM* | 15.8µM* | 17.8µM* | 10µM*
O=c1c2cc(Cl)ccc2[nH]c(=S)n1Cc1cccs1 | 2µM* | -16.8% | -4.3% | 1.0% | i | 4.47µM*
COc1ccc(NC(=S)NN2CCN(C)CC2)cc1 | -3.3% | 8.6% | 8.5% | 0.0% | i | -5.6%
Brc1ccc2c(ccc[n+]2CCc2ccccc2)c1 | / | / | -10.2% | -5.3% | / | /
C/C=C1\NC(=O)[C@H]2CSSCC/C=C/[C@H](CC(=O)N[C@H](C(C)C)C(=O)N2)OC(=O)C(C(C)C)NC1=O (some centres undefined) | / | / | / | / | 4.47µM* | /
Cc1ccc(C(=O)Nc2nnc(C)s2)cc1 | 10µM* | -21.4% | 0.8% | 4.5% | i | -17.6%
Nc1cc(S(=O)(=O)Nc2ccc(Br)cc2)ccc1Cl | -34.0% | 1.1% | 11.2µM* | ? | i | ?
CC(=O)OC1C(=O)[C@@]2(C)C(O)CC3OC[C@]3(OC(C)=O)C2C(OC(=O)c2ccccc2)[C@]2(O)CC(OC(=O)C(O)C(NC(=O)c3ccccc3)c3ccccc3)C(C)=C1C2(C)C (some centres undefined) | ? | / | / | / | / | -6.9%
O=C(CCN1CCN(c2ccccc2)CC1)c1ccc(Cl)cc1 | ? | -1.7% | -90.6% | ? | i | ?
COC(=O)/C=C1\C(=O)N(c2nc3ccc(OC)cc3s2)C(=S)N1c1ccc(F)cc1 | ? | / | / | / | / | 1.6%[0.365 µM]
CNc1ccccc1C(C)(C)c1cc(-c2cccc([N+](=O)[O-])c2)no1 | 23.2% | -27.8% | -9.5% | 8.7% | i | 1.3%
COc1ccc(C)cc1-n1nnc(-c2nc(-c3ccccc3Cl)no2)c1N | / | 3.3% | 1.7% | 0.2% | i | /
CN(C)CC(C)(C)CNC(=S)Nc1ccc(S(=O)(=O)N2CCOCC2)cc1 | -3.3% | -0.4% | 1.6% | -3.4% | i | 3.7%
O=C1C=C(Nc2ccc(F)cc2)c2ccccc2C1=O | / | ? | 4.47µM* | 3.98µM* | i | /
Cc1cnn(C(=S)NCCc2ccccc2)c1 | 14.1µM* | 57.7% | -34.2% | -6.9% | i | ?
Cc1cc2nc(CCN(Cc3cccnc3)C(=S)Nc3ccccc3)[nH]c2cc1C | 14.1µM* | 2.7% | -15.0% | ? | i | -28.5%
Cc1nc(C(=O)NNC(=O)c2c(-c3c(Cl)cccc3Cl)noc2C)cs1 | 2.82µM* | -33.3% | -26.4% | ? | ? | 8.91µM*

Source: PubChem (National Center for Advancing Translational Sciences (NCATS))
